According to PubChem BioAssay (NCI):
The panel holds about 83,000 compounds, 20% with a hit somewhere; the sample as a whole holds those more often.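 96-well plates, one dose, 48 hours. Percent growth reported; active if below 10.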 A number with no mark means an inactive call. Activity calls are given as the source filed them.

Legend:
Assay in all cases: NCI-60 one-dose screen, 48 h (100 = growth as untreated, 0 = no growth, -100 = all killed)
Details in all cases: 10 µM unless noted
SK-MEL-2 melanoma = test system: SK-MEL-2 melanoma
EKVX NSCLC = test system: EKVX NSCLC
SN12C renal = test system: SN12C renal
UO-31 renal = test system: UO-31 renal
TK-10 renal = test system: TK-10 renal
A498 renal = test system: A498 renal
CCRF-CEM leukemia = test system: CCRF-CEM leukemia
MOLT-4 leukemia = test system: MOLT-4 leukemia
SR leukemia = test system: SR leukemia
RPMI-8226 leukemia = test system: RPMI-8226 leukemia
OVCAR-8 ovarian = test system: OVCAR-8 ovarian
OVCAR-5 ovarian = test system: OVCAR-5 ovarian
OVCAR-4 ovarian = test system: OVCAR-4 ovarian
SK-OV-3 ovarian = test system: SK-OV-3 ovarian
IGROV1 ovarian = test system: IGROV1 ovarian
OVCAR-3 ovarian = test system: OVCAR-3 ovarian
HS 578T breast = test system: HS 578T breast
NCI/ADR-RES ovarian = test system: NCI/ADR-RES ovarian
T-47D breast = test system: T-47D breast

SMILES: COc1cc(C2=NN(C(C)=O)C(c3cccc(Nc4ccnc5cc(C(F)(F)F)ccc45)c3)C2)cc(OC)c1OC (configuration not stated)
- growth (SK-MEL-2 melanoma): 81.4%
- growth (EKVX NSCLC): 52.2%
- growth (SN12C renal): 64.3%
- growth (UO-31 renal): 35.8%
- growth (TK-10 renal): 58.3%
- growth (A498 renal): 60.3%
- growth (CCRF-CEM leukemia): 44%
- growth (MOLT-4 leukemia): 22.3%
- growth (SR leukemia): 29%
- growth (RPMI-8226 leukemia): 20.8%
- growth (OVCAR-8 ovarian): 56.1%
- growth (OVCAR-5 ovarian): 82.7%
- growth (OVCAR-4 ovarian): 52%
- growth (SK-OV-3 ovarian): 69.3%
- growth (IGROV1 ovarian): 62.4%
- growth (OVCAR-3 ovarian): 61.2%
- growth (HS 578T breast): 76.6%
- growth (NCI/ADR-RES ovarian): 53%
- growth (T-47D breast): 40.2%

SMILES: C#C[C@@]1(O)[C@@H](CO)O[C@@H](n2cc(I)c3c(N)ncnc32)[C@@H]1O
- growth (SK-MEL-2 melanoma): -27.6% (active)
- growth (EKVX NSCLC): -19.2% (active)
- growth (SN12C renal): 6.87% (active)
- growth (UO-31 renal): -14.8% (active)
- growth (TK-10 renal): 23.4%
- growth (A498 renal): -86.5% (active)
- growth (CCRF-CEM leukemia): 6.77% (active)
- growth (MOLT-4 leukemia): -18.8% (active)
- growth (SR leukemia): -1.14% (active)
- growth (RPMI-8226 leukemia): 5.83% (active)
- growth (OVCAR-8 ovarian): -19.4% (active)
- growth (OVCAR-5 ovarian): 20.6%
- growth (OVCAR-4 ovarian): 20.4%
- growth (SK-OV-3 ovarian): -28.3% (active)
- growth (IGROV1 ovarian): -34.9% (active)
- growth (OVCAR-3 ovarian): -17.8% (active)
- growth (HS 578T breast): -15.5% (active)
- growth (NCI/ADR-RES ovarian): -4.5% (active)
- growth (T-47D breast): -21.1% (active)

SMILES: COC(=O)c1oc2c(C(=O)/C=C/c3ccc(OC)cc3)c(OCCCN3CCCCC3)ccc2c1C
- growth (SK-MEL-2 melanoma): 53.5%
- growth (EKVX NSCLC): 28%
- growth (SN12C renal): 22.5%
- growth (UO-31 renal): 12.2%
- growth (TK-10 renal): 35.2%
- growth (A498 renal): 83.6%
- growth (CCRF-CEM leukemia): -46.2% (active)
- growth (MOLT-4 leukemia): -31.4% (active)
- growth (SR leukemia): -31% (active)
- growth (RPMI-8226 leukemia): -65.7% (active)
- growth (OVCAR-8 ovarian): -22.7% (active)
- growth (OVCAR-5 ovarian): 23.3%
- growth (OVCAR-4 ovarian): 14.1%
- growth (SK-OV-3 ovarian): 28.5%
- growth (IGROV1 ovarian): 9.13% (active)
- growth (OVCAR-3 ovarian): 26.5%
- growth (HS 578T breast): 12.6%
- growth (NCI/ADR-RES ovarian): 0.873% (active)
- growth (T-47D breast): 38.5%

SMILES: COc1ccc(C(=O)c2cc(OC)c(C)c(OC)c2)cc1OC(=O)CCl
- growth (SK-MEL-2 melanoma): 35.4%
- growth (EKVX NSCLC): 64.4%
- growth (SN12C renal): 41.5%
- growth (UO-31 renal): 49.9%
- growth (TK-10 renal): 66.5%
- growth (A498 renal): 78.5%
- growth (CCRF-CEM leukemia): 11.9%
- growth (MOLT-4 leukemia): 13.6%
- growth (SR leukemia): 12.5%
- growth (RPMI-8226 leukemia): 28.3%
- growth (OVCAR-8 ovarian): 25.4%
- growth (OVCAR-5 ovarian): 74.8%
- growth (OVCAR-4 ovarian): 60.1%
- growth (SK-OV-3 ovarian): 19.4%
- growth (IGROV1 ovarian): 30.7%
- growth (OVCAR-3 ovarian): -8.39% (active)
- growth (HS 578T breast): 40.5%
- growth (NCI/ADR-RES ovarian): 10.5%
- growth (T-47D breast): 43.8%

SMILES: C=C1C(=O)O[C@H]2[C@H]1CC/C(C=Nc1c(N)cc(F)cc1Br)=C\CC[C@@]1(C)O[C@@H]21
- growth (SK-MEL-2 melanoma): 86.7%
- growth (EKVX NSCLC): 75.2%
- growth (SN12C renal): 76.1%
- growth (UO-31 renal): 53.5%
- growth (TK-10 renal): 81.7%
- growth (A498 renal): 119%
- growth (CCRF-CEM leukemia): 7.71% (active)
- growth (MOLT-4 leukemia): 45.9%
- growth (SR leukemia): 21.3%
- growth (RPMI-8226 leukemia): 12.8%
- growth (OVCAR-8 ovarian): 78.4%
- growth (OVCAR-5 ovarian): 103%
- growth (OVCAR-4 ovarian): 105%
- growth (SK-OV-3 ovarian): 87.3%
- growth (IGROV1 ovarian): 60.4%
- growth (OVCAR-3 ovarian): 50.9%
- growth (HS 578T breast): 90.2%
- growth (NCI/ADR-RES ovarian): 109%
- growth (T-47D breast): 50%

SMILES: Cc1[nH]c(N=Nc2ccccc2)nc1N=Nc1ccccc1
- growth (SK-MEL-2 melanoma): 39.8%
- growth (EKVX NSCLC): 20.5%
- growth (SN12C renal): 39.2%
- growth (UO-31 renal): -22% (active)
- growth (TK-10 renal): 13.1%
- growth (A498 renal): 35%
- growth (CCRF-CEM leukemia): -24.1% (active)
- growth (MOLT-4 leukemia): 13.8%
- growth (SR leukemia): 23.1%
- growth (RPMI-8226 leukemia): -2.66% (active)
- growth (OVCAR-8 ovarian): 14.7%
- growth (OVCAR-5 ovarian): 18.8%
- growth (OVCAR-4 ovarian): 30.3%
- growth (SK-OV-3 ovarian): 39%
- growth (IGROV1 ovarian): -22.8% (active)
- growth (OVCAR-3 ovarian): 33.2%
- growth (HS 578T breast): 61.5%
- growth (NCI/ADR-RES ovarian): 0.979% (active)
- growth (T-47D breast): 30.5%

SMILES: COc1ccc2nc(-c3ccc(OC)c(OC)c3)cc(-c3nnc(SCC(=O)Nc4ccc(/C(C)=N\O)cc4)n3-c3ccccc3)c2c1
- growth (SK-MEL-2 melanoma): 80.7%
- growth (EKVX NSCLC): 88.8%
- growth (SN12C renal): 80.7%
- growth (UO-31 renal): 54.2%
- growth (TK-10 renal): 65.9%
- growth (A498 renal): 77.9%
- growth (CCRF-CEM leukemia): 40%
- growth (MOLT-4 leukemia): 33.8%
- growth (SR leukemia): 54.7%
- growth (RPMI-8226 leukemia): 47.7%
- growth (OVCAR-8 ovarian): 72.4%
- growth (OVCAR-5 ovarian): 102%
- growth (OVCAR-4 ovarian): 95.5%
- growth (SK-OV-3 ovarian): 101%
- growth (IGROV1 ovarian): 28.1%
- growth (OVCAR-3 ovarian): 87.8%
- growth (HS 578T breast): 72.2%
- growth (NCI/ADR-RES ovarian): 77.2%
- growth (T-47D breast): 45.8%

SMILES: CCCCOc1nc2ccc(C)cc2cc1/C=C/C(=O)/C=C/c1ccc2c(c1)OCO2
- growth (SK-MEL-2 melanoma): 69.6%
- growth (EKVX NSCLC): 102%
- growth (SN12C renal): 89.2%
- growth (UO-31 renal): 75%
- growth (TK-10 renal): 113%
- growth (A498 renal): 106%
- growth (CCRF-CEM leukemia): 75.9%
- growth (MOLT-4 leukemia): 81.5%
- growth (SR leukemia): 42.9%
- growth (RPMI-8226 leukemia): 5.04% (active)
- growth (OVCAR-8 ovarian): 38.7%
- growth (OVCAR-5 ovarian): 131%
- growth (OVCAR-4 ovarian): 95.4%
- growth (SK-OV-3 ovarian): 106%
- growth (IGROV1 ovarian): 90.3%
- growth (OVCAR-3 ovarian): 74.6%
- growth (HS 578T breast): 101%
- growth (NCI/ADR-RES ovarian): 91.7%
- growth (T-47D breast): 62.7%

SMILES: OCCNc1nc(NCCO)nc(Nc2ccc(C3=NN(c4cc(Cl)cc(Cl)c4)C(c4ccc(C(F)(F)F)cc4)C3)cc2)n1 (configuration not stated)
- growth (SK-MEL-2 melanoma): 45.9%
- growth (EKVX NSCLC): 49.4%
- growth (SN12C renal): 59.6%
- growth (UO-31 renal): 42.2%
- growth (TK-10 renal): 33.1%
- growth (A498 renal): 67.7%
- growth (MOLT-4 leukemia): 7.9% (active)
- growth (SR leukemia): 4.83% (active)
- growth (RPMI-8226 leukemia): -1.42% (active)
- growth (OVCAR-8 ovarian): 39.5%
- growth (OVCAR-5 ovarian): 89%
- growth (OVCAR-4 ovarian): 53.6%
- growth (SK-OV-3 ovarian): 70.1%
- growth (IGROV1 ovarian): 41.7%
- growth (OVCAR-3 ovarian): 4.39% (active)
- growth (HS 578T breast): 43.6%
- growth (NCI/ADR-RES ovarian): 55.6%
- growth (T-47D breast): 53.5%

SMILES: CC1=C/C(=N\N=C2/C=C(C)CC(C)(C)C2)CC(C)(C)C1
- growth (SK-MEL-2 melanoma): 107%
- growth (EKVX NSCLC): 108%
- growth (SN12C renal): 108%
- growth (UO-31 renal): 83.7%
- growth (TK-10 renal): 95.2%
- growth (A498 renal): 94.4%
- growth (CCRF-CEM leukemia): 97.9%
- growth (MOLT-4 leukemia): 96.3%
- growth (SR leukemia): 97.3%
- growth (RPMI-8226 leukemia): 102%
- growth (OVCAR-8 ovarian): 95.2%
- growth (OVCAR-5 ovarian): 107%
- growth (OVCAR-4 ovarian): 106%
- growth (SK-OV-3 ovarian): 97%
- growth (IGROV1 ovarian): 103%
- growth (OVCAR-3 ovarian): 112%
- growth (HS 578T breast): 103%
- growth (NCI/ADR-RES ovarian): 104%
- growth (T-47D breast): 97.3%

SMILES: O=C1NC(SCc2ccc(F)cc2)=N/C1=C/c1cccc(OCc2ccc(Cl)cc2)c1
- growth (SK-MEL-2 melanoma): 99.4%
- growth (EKVX NSCLC): 66.3%
- growth (SN12C renal): 22.1%
- growth (UO-31 renal): -38.2% (active)
- growth (TK-10 renal): -5.9% (active)
- growth (A498 renal): -5.28% (active)
- growth (CCRF-CEM leukemia): 54.8%
- growth (MOLT-4 leukemia): 51.2%
- growth (SR leukemia): 20.6%
- growth (RPMI-8226 leukemia): 53.5%
- growth (OVCAR-8 ovarian): 52.8%
- growth (OVCAR-5 ovarian): 66.1%
- growth (OVCAR-4 ovarian): -48.4% (active)
- growth (SK-OV-3 ovarian): 55.4%
- growth (IGROV1 ovarian): 26.6%
- growth (OVCAR-3 ovarian): 18.1%
- growth (HS 578T breast): 29.6%
- growth (NCI/ADR-RES ovarian): 65.8%
- growth (T-47D breast): 53.5%

SMILES: COc1ccc2[nH]c(=O)c(/C=C/C(=O)c3ccccc3OC)cc2c1
- growth (SK-MEL-2 melanoma): -2.52% (active)
- growth (EKVX NSCLC): 37.8%
- growth (SN12C renal): 8.57% (active)
- growth (UO-31 renal): 23.6%
- growth (TK-10 renal): 42%
- growth (A498 renal): 21.7%
- growth (CCRF-CEM leukemia): 7.53% (active)
- growth (MOLT-4 leukemia): 10.9%
- growth (SR leukemia): 2.69% (active)
- growth (RPMI-8226 leukemia): 5.61% (active)
- growth (OVCAR-8 ovarian): 1.18% (active)
- growth (OVCAR-5 ovarian): 12.1%
- growth (OVCAR-4 ovarian): 50.8%
- growth (SK-OV-3 ovarian): 6.12% (active)
- growth (IGROV1 ovarian): 14.5%
- growth (OVCAR-3 ovarian): 8.25% (active)
- growth (HS 578T breast): 8.33% (active)
- growth (NCI/ADR-RES ovarian): 10.4%
- growth (T-47D breast): -2.02% (active)
